Results on 7 compounds are retold here after PubChem BioAssay (EPA / NIEHS).

The structures appear in SMILES notation. Active and inactive are the calls of the source. How the source made its calls: active means hit-call score of the fitted dose curve at least 0.9, where 1 is the maximum; inactive means score below 0.9.

Assay [1] can be described thus: ATG_GRE_CIS: Attagene CIS-FACTORIAL HepG2 Assay for human Glucocorticoid Response Elements (GRE) (AID 2282947). The settings on record: HepG2 GRE cis-reporter, Attagene multiplex mRNA; actives raise or lower the signal. The procedure, abridged:
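Cells (HepG2) bearing transfected cis-promoter reporter transcription units were treated with chemical for 24 hours. Reporter mRNA was measured via RT-PCR with capillary electrophoresis, and activity was fitted in both directions relative to DMSO.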

A short description of assay [2]: ATG_ISRE_CIS: Attagene CIS-FACTORIAL HepG2 Assay for human Interferon Regulatory Factor 1 (IRF1) binding to an Interferon-Stimulated Response Element (ISRE) (AID 2282948). The settings on record: HepG2 ISRE cis-reporter (Attagene), mRNA transcription readout; actives raise or lower the signal. The procedure, abridged: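 Endogenous transcription factor activity read as reporter transcript abundance via RT-PCR and capillary electrophoresis. HepG2 cells transiently transfected, 24 h chemical exposure. Gain or loss fitted against DMSO baseline.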

A short description of assay [3]: ATG_M_32_CIS: Attagene CIS-FACTORIAL HepG2 Assay for M32 Transcription Factor (Internal Marker) (AID 2282949).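 Further: background control marker of the multiplexed CIS panel rather than a real target.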 The settings on record: HepG2 Attagene cis-factorial M32 reporter, mRNA; actives raise or lower the signal. The procedure, abridged: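 HepG2 transfectants (cis-regulated reporter transcription units) dosed 24 h. Reporter mRNA by RT-PCR plus CE, analysed as gain or loss relative to DMSO.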

The nature of assay [4]: ATG_M_06_CIS: Attagene CIS-FACTORIAL HepG2 Assay for M06 Transcription Factor (Internal Marker) (AID 2282950). The settings on record: HepG2 Attagene CIS-FACTORIAL M06 internal marker reporter; actives raise or lower the signal. The procedure, abridged:
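Steps: transfect HepG2 with multiplexed cis-element reporter constructs; dose chemical 24 h; extract RNA with DNase treatment; reverse-transcribe, PCR-amplify, 6-FAM label, HpaI digest; separate fragments by capillary electrophoresis. Activity fitted both directions versus DMSO.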

Assay [5] deals with Hypoxia-inducible factor 1-alpha (Homo sapiens) (UniProt Q16665). Nature of the assay: ATG_HIF1a_CIS: Attagene CIS-FACTORIAL HepG2 Assay for human Hypoxia Inducible Factor 1 (HIF1A) (AID 2282951). Particulars: HepG2 Attagene cis-factorial HIF1a reporter transcription; actives raise or lower the signal. The procedure, abridged: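 HepG2, transient cis-reporter library, 24 h dosing. RNA → RT (oligo dT) → PCR → 6-FAM primer extension → HpaI → CE. Bidirectional curve fit vs DMSO.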

Assay [6] has as its target Hepatocyte nuclear factor 6 (Homo sapiens) (UniProt Q9UBC0). The experiment in a line: ATG_HNF6_CIS: Attagene CIS-FACTORIAL HepG2 Assay for human Hepatocyte Nuclear Factor 6 (HNF6) (AID 2282952). The settings on record: HepG2 Attagene cis-factorial HNF6 reporter transcription; actives raise or lower the signal. The procedure, abridged: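 Endogenous transcription factor activity in human HepG2 liver cells was captured through cis-regulated reporter constructs. After 24 h treatment, reporter mRNA was measured by RT-PCR with capillary electrophoresis, and activity was fitted in both directions relative to DMSO.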

The nature of assay [7]: ATG_MRE_CIS: Attagene CIS-FACTORIAL HepG2 Assay for human Metal Responsive Element (MRE) (AID 2282954). The settings on record: HepG2 MRE cis-reporter transcription, Attagene multiplex; actives raise or lower the signal. The procedure, abridged: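 Cells were transfected with cis-promoter reporter transcription units, then dosed for 24 h. RNA was reverse-transcribed, amplified, fluorescently labelled and resolved by capillary electrophoresis, and activity was fitted in both directions relative to DMSO.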

Assay [8] can be described thus: ATG_PBREM_CIS: Attagene CIS-FACTORIAL HepG2 Assay for human Phenobarbital-responsive Enhancer Module (PBREM) (AID 2282955). Particulars: HepG2 PBREM cis-reporter, Attagene multiplexed transcription; actives raise or lower the signal. The procedure, abridged:
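HepG2, transient MRTU transfection, 24 h dosing; RNA → oligo(dT) RT → PCR → 6-FAM extension → HpaI → CE. Bidirectional fit vs DMSO.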

The target of assay [9] is Paired box protein Pax-6 (Homo sapiens) (UniProt P26367). The experiment in a line: ATG_Pax6_CIS: Attagene CIS-FACTORIAL HepG2 Assay for human Paired Box 6 (PAX6) (AID 2282956). Particulars: HepG2 CIS-FACTORIAL PAX6 reporter transcription, RNA readout; actives raise or lower the signal. A digest of the protocol: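 Read-out is reporter transcript level, measured by RT-PCR with fluorescent primer extension and capillary electrophoresis after 24 h dosing of transfected HepG2 cells. Activity in either direction fitted relative to DMSO control.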

A short description of assay [10]: ATG_PXRE_CIS: Attagene CIS-FACTORIAL HepG2 Assay for human Pregnane X Receptor Element (PXRE) (AID 2282957). The settings on record: HepG2 Attagene CIS-FACTORIAL PXRE reporter, mRNA; actives raise or lower the signal. A digest of the protocol:
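Endogenous transcription factor activity in HepG2 was gauged through induction of reporter mRNA driven by a cis-regulating promoter element, sampled 24 h post-treatment. Activity was fitted in both directions against DMSO negative control.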

Assay [11] is described as follows: ATG_RORE_CIS: Attagene CIS-FACTORIAL HepG2 Assay for human RAR-related Orphan Receptor Element (RORE) (AID 2282959). The settings on record: HepG2 Attagene cis-factorial RORE reporter, mRNA; actives raise or lower the signal. A digest of the protocol:
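Multiplexed reporter assay measuring mRNA induction from a cis promoter element in transiently transfected HepG2 cells after 24 h treatment. Detection via RT-PCR and capillary electrophoresis fluorescence; DMSO serves as baseline.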

Assay [12] is described as follows: ATG_Sox_CIS: Attagene CIS-FACTORIAL HepG2 Assay for human SRY-box transcription factor (SOX) (AID 2282960). The settings on record: HepG2 Attagene cis-factorial SOX reporter, mRNA; actives raise or lower the signal. The procedure, abridged: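 Cells were transfected with reporter constructs under cis-regulatory promoters, then exposed to chemicals for 24 h. Reporter transcripts were quantified by fluorescence after RT-PCR and capillary electrophoresis; activity was fitted in both directions against DMSO.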

Assay [13] addresses Transcription factor Sp1 (Homo sapiens) (UniProt P08047). Nature of the assay: ATG_Sp1_CIS: Attagene CIS-FACTORIAL HepG2 Assay for human Specificity Protein 1 (Sp1) (AID 2282961). Particulars: HepG2 Sp1 cis-reporter transcription, actives raise or lower the signal. The procedure, abridged: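 Measures mRNA induction of an Sp1-linked reporter in HepG2 cells 24 h post-dosing. Multiplexed reporters read by RT-PCR and capillary electrophoresis; DMSO serves as negative control and baseline.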

Assay [14] can be described thus: ATG_SREBP_CIS: Attagene CIS-FACTORIAL HepG2 Assay for human Sterol Regulatory Element Binding (SREBP) (AID 2282962). Particulars: HepG2 Attagene cis-factorial SREBP reporter, mRNA; actives raise or lower the signal. A digest of the protocol:
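Endogenous SREBP activity read as cis-element-driven reporter transcript in transiently transfected HepG2, 24 h post-dosing; quantified via RT-PCR plus capillary electrophoresis of fluorescent fragments. Gain or loss of signal fitted relative to DMSO baseline.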

The target in assay [15] is Signal transducer and activator of transcription 3 (Homo sapiens) (UniProt P40763). The experiment in a line: ATG_STAT3_CIS: Attagene CIS-FACTORIAL HepG2 Assay for human Signal Transducer and Activator of Transcription 3 (STAT3) (AID 2282963). The settings on record: HepG2, Attagene cis-factorial STAT3 reporter transcription; actives raise or lower the signal. A digest of the protocol: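 HepG2, MRTU-transfected, 24 h dosing. RNA → RT → PCR → FAM label → HpaI → CE. Bidirectional fit vs DMSO.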

Assay [16] in a line: ATG_TA_CIS: Attagene CIS-FACTORIAL HepG2 Assay for human TA Basal Promoter (AID 2282964). The settings on record: HepG2 Attagene CIS-factorial TA basal promoter reporter; actives raise or lower the signal. The procedure, abridged:
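Steps: transfect HepG2 with MRTUs; dose 24 h; isolate RNA, DNase-treat, reverse-transcribe; PCR and FAM-label reporter cDNA; digest with HpaI 2h at 37 C; run capillary electrophoresis. Activity fitted both directions against DMSO.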

Assay [17] in a line: ATG_TCF_b_cat_CIS: Attagene CIS-FACTORIAL HepG2 Assay for human T-Cell-Factor with beta-catenin (TCF/b-cat) (AID 2282965). Particulars: HepG2 TCF/beta-catenin cis-reporter transcription, actives raise or lower the signal. The procedure, abridged:
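Using capillary electrophoresis as the read-out, labelled reporter cDNA fragments from transiently transfected HepG2 were sized and quantified. Exposure lasted 24 hours; activity in either direction was referenced to DMSO.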

Assay [18] deals with Heat shock factor protein 1 (Homo sapiens) (UniProt Q00613). The experiment in a line: ATG_HSE_CIS: Attagene CIS-FACTORIAL HepG2 Assay for human Heat Shock Transcription Factor 1 (HSE) (AID 2282953). Particulars: HepG2 HSE cis-reporter, Attagene RNA transcription; actives raise or lower the signal. A digest of the protocol:
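Cells were transfected with cis-element-driven reporter constructs, dosed for 24 h, then total RNA was reverse-transcribed and reporter cDNA amplified, FAM-labelled and digested with HpaI. Fragments were resolved by capillary electrophoresis; gain or loss was fitted against DMSO.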

Assay [19] can be described thus: ATG_PPRE_CIS: Attagene CIS-FACTORIAL HepG2 Assay for human Peroxisome Proliferator-activated Response Element (PPRE) (AID 2282958). The settings on record: HepG2 PPRE cis-element reporter, Attagene transcription factor profiling; actives raise or lower the signal. A digest of the protocol: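 Transcript-level reporter induction in transfected HepG2 cells after 24 h chemical exposure, quantified by fluorescence from RT-PCR products separated by capillary electrophoresis.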

Sequence of Transcription factor Sp1 (Homo sapiens) (P08047 whole entry, looked up): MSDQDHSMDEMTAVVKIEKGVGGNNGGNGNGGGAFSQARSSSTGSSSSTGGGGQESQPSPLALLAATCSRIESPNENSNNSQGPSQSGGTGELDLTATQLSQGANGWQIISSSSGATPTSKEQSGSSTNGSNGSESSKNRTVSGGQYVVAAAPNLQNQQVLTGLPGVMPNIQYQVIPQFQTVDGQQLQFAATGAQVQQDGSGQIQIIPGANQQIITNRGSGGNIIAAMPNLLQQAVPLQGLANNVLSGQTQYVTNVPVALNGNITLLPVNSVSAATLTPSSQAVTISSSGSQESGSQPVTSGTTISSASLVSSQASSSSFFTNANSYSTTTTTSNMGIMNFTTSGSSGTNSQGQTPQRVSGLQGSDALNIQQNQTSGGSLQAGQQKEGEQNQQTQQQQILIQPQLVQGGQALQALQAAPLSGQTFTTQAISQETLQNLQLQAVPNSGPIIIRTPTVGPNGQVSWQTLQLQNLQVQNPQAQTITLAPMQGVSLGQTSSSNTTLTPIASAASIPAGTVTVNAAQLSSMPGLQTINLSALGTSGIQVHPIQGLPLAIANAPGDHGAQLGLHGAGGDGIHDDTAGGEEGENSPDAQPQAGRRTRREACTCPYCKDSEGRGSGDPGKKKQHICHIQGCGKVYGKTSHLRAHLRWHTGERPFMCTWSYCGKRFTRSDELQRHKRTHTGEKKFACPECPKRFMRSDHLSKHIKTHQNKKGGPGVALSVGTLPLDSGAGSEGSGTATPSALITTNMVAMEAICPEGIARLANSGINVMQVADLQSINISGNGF
Sequence of Hypoxia-inducible factor 1-alpha (Homo sapiens) (Q16665 whole entry, looked up): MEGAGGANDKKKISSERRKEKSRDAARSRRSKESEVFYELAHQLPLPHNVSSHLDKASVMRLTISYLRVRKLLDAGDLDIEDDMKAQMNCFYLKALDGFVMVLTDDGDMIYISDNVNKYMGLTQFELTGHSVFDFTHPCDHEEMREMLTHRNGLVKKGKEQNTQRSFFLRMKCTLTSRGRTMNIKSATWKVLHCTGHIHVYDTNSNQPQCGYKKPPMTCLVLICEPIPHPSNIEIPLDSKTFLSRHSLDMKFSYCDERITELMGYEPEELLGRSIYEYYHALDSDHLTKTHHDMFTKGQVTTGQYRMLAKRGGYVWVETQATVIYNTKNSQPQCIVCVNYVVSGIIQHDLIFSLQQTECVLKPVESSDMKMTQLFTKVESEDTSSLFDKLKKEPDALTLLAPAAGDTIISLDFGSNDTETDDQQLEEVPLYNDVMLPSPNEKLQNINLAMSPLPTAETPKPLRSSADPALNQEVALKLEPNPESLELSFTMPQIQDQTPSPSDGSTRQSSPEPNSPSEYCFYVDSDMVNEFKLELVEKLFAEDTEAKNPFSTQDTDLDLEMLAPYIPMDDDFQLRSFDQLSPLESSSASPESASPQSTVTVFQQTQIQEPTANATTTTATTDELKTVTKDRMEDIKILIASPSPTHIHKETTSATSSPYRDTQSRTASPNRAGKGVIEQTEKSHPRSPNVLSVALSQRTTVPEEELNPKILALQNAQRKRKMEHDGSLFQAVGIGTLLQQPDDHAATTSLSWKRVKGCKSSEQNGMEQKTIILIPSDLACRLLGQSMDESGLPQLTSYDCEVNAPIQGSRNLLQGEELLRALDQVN
Sequence of Paired box protein Pax-6 (Homo sapiens) (P26367 whole entry, looked up): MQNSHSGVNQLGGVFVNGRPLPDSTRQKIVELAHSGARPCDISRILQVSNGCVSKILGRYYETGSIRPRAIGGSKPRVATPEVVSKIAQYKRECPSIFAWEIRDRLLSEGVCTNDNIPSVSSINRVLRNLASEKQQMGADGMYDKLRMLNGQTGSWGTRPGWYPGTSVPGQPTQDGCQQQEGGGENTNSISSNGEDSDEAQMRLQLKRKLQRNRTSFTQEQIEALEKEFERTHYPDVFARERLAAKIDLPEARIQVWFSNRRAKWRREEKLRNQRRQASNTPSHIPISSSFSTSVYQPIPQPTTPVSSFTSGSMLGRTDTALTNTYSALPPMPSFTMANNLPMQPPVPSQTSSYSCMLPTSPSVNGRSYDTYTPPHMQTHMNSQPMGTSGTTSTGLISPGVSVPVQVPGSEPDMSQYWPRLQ
Sequence of Heat shock factor protein 1 (Homo sapiens) (Q00613 whole entry, looked up, the tested form may be a part): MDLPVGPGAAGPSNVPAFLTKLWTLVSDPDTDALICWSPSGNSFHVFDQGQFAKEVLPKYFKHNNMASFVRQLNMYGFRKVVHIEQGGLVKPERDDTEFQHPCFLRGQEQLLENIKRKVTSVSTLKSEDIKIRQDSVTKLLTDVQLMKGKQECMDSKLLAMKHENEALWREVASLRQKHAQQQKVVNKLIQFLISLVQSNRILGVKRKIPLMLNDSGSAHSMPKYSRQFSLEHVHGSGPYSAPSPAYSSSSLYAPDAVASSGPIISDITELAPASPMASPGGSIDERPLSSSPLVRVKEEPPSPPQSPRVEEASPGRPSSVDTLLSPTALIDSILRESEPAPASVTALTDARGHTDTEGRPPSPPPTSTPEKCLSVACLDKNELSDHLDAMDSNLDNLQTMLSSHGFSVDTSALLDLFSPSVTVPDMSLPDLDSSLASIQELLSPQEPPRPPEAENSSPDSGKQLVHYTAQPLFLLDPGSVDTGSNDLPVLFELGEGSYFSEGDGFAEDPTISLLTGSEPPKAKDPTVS
Sequence of Hepatocyte nuclear factor 6 (Homo sapiens) (Q9UBC0 whole entry, looked up): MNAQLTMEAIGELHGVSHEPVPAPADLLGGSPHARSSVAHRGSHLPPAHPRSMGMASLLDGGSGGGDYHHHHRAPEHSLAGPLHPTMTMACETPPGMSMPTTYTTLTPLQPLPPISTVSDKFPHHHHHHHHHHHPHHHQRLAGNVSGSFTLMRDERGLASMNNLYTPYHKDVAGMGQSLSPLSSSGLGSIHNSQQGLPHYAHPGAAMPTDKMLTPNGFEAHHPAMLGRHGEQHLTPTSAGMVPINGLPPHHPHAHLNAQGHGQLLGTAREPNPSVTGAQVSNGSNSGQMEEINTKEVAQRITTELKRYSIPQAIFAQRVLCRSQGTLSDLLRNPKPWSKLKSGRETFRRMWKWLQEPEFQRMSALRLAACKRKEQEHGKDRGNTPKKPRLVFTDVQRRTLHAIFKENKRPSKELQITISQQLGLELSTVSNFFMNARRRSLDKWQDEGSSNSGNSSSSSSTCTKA
Sequence of Signal transducer and activator of transcription 3 (Homo sapiens) (P40763 whole entry, looked up): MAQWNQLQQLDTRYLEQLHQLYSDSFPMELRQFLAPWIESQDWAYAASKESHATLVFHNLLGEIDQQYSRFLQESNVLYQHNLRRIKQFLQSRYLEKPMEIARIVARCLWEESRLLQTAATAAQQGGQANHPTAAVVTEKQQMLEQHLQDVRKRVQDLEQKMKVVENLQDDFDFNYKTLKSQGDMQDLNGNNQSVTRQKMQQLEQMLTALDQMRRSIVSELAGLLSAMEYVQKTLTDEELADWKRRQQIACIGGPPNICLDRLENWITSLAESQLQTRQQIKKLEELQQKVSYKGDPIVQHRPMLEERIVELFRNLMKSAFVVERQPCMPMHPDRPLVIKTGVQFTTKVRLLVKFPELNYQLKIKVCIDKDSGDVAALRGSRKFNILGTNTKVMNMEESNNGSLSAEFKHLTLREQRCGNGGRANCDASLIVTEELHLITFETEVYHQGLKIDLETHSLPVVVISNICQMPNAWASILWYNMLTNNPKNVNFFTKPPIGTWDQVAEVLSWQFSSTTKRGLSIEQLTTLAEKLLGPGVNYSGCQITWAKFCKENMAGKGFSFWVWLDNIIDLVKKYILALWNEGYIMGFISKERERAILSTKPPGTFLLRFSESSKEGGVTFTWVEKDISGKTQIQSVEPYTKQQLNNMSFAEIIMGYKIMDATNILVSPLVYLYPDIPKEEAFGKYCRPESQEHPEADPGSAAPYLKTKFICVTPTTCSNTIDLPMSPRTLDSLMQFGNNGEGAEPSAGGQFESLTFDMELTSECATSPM

For orientation: AC50 means the midpoint of the concentration-response curve, whichever way the signal moves. As to `CSCCC=O`, the result in assay [1], in assay [2], in assay [3], in assay [4], in [5] and in assay [6] was inactive. Moreover, the result in [7], in assay [8], in assay [9], in [11], in [12] and in [13] was inactive. Moreover, the result in assay [14], in assay [15], in [16] and in assay [17] was inactive. For the same compound, in assay [10], the AC50 was 10.9 µM (active).

Consider `Cc1ccc2c(c1)C(=O)OC2=O`, for which the call in assay [1], in assay [2], in assay [3], in assay [4], in assay [5] and in assay [18] was inactive. Further, the compound was classed as inactive in assay [7], in assay [8], in assay [9], in [10], in assay [12] and in assay [13]. Also, the outcome in assay [14], in [15], in [16] and in [17] was inactive.

Consider `COCCOCCOCCO`, for which the result in assay [1], in [2], in assay [3], in assay [4], in assay [6] and in assay [18] was inactive. In addition, the compound was classed as inactive in [7], in assay [8], in assay [9], in [11], in assay [12] and in assay [13]. Besides, the compound was classed as inactive in assay [14], in [15], in [16] and in assay [17]. Moreover, the AC50 in assay [10] was 33.4 µM (active).

Turning to `C=C(C)[C@H]1CC=C(C)C(=O)C1`, the outcome in assay [1], in assay [2], in assay [3], in [4], in assay [5] and in assay [6] was inactive. For the same compound, the outcome in assay [18], in assay [7], in assay [11], in assay [12], in assay [13] and in assay [14] was inactive. Further, the call in [15], in assay [16] and in assay [17] was inactive. Moreover, the half-maximal activity concentration (AC50) in [10] was 27.9 µM (active).

On to `COC(C)(C)CCCC(C)CC=O` (stereo not given), for which the result in assay [1], in assay [2], in assay [3], in assay [4], in assay [5] and in assay [6] was inactive. The call in assay [7], in [8], in [9], in assay [10], in assay [19] and in assay [11] was inactive. Also, the result in [12], in assay [13], in assay [14], in assay [15], in assay [16] and in [17] was inactive.

Consider `CC(=O)O[C@H]1C[C@@H]2CC[C@@]1(C)C2(C)C`, for which the result in assay [1], in [2], in assay [3], in assay [4], in assay [5] and in assay [6] was inactive. Further, the compound was called inactive in assay [18], in assay [7], in assay [10], in [11], in assay [12] and in assay [13]. In addition, the outcome in assay [14], in assay [15] and in assay [17] was inactive.

As to `O=C(c1ccccc1)C(O)c1ccccc1` (stereo not given), the compound was classed as inactive in assay [1], in assay [2], in [3], in assay [4], in assay [5] and in assay [6]. The compound was classed as inactive in [7], in [8], in [9], in [19], in assay [11] and in assay [13]. Further, the compound was called inactive in [14], in [15] and in assay [16]. The AC50 in assay [10] is 57 µM (active).
